Marburg entry = qHTS for Inhibitors of binding or entry into cells for Marburg Virus; AID 720532, 2013; Potency, µM (series often up to 49.2 µM), without a hit: at the top dose activity change, negative = inhibition, actives largely listed as inhibitors; Marburg virus pseudotype entry/binding inhibition, cell-based; 18,000 compounds, 6.5% hits
LASV entry inh = qHTS for Inhibitors of binding or entry into cells for Lassa Virus. Potency, µM (doses to about 49.2 µM), for inactives: at the highest dose activity change, negative = inhibition, most hits filed as inhibitors. Lassa virus pseudotyped entry inhibition, cell-based qHTS. 18,000 compounds, 4.1% hits
Numbers without * were called inactive; ? = inconclusive; · = no result shown; ! = repeats disagree; [ ] = dose if it differs, or a comment. Hits are enriched below; roughly 8% of the tested compounds scored in any of these assays. Calls come from the whole dose curve; tested in HEK293 cells. % is set by controls: 0 for no effect and ±100 for the full control effect; potency is the fitted concentration of half-maximal effect.

SMILES	Marburg entry	LASV entry inh
CO[C@H]1C[C@@H]2CC[C@@H](C)[C@@](O)(O2)C(=O)C(=O)N2CCCC[C@H]2C(=O)OC([C@H](C)C[C@@H]2CC[C@@H](O)[C@H](OC)C2)CC(=O)[C@H](C)/C=C(\C)[C@@H](O)[C@@H](OC)C(=O)[C@H](C)C[C@H](C)/C=C/C=C/C=C/1C (some centres not stated)	35.5µM*!	28.2µM*!
O=C1C2=C(C(=O)c3ccccc31)[C@H]1O[C@](c3ccsc3)(Cc3ccccc31)O2	-7.7%[8.59 µM]	-7.7%[8.59 µM]
CC(CCN1CCCc2nc(C)c(C)cc21)=NO[C@@H](C)c1cc(-c2c(C)cc(C)cc2C)no1	-8.5%[8.59 µM]	11.2%[8.59 µM]
COCCNc1nc(-c2ccc(N(C)C)cc2)nc2ccccc12	?	4.0%
CC1(C)C(O)CC(O)[C@]2(C)C1CC(O)[C@]1(C)C2CC[C@@]2(C)C(c3ccoc3)OC(=O)C3O[C@]312 (some centres not stated)	?	2.1%
COc1ccc(C(=O)NCc2ccc(OCCN(C)C)cc2)cc1OC	-16.9%	-12.5%
O=C(O)c1cc(N(Cc2ccccc2O)Cc2cc(O)ccc2O)ccc1O	20µM*!	?
O=[S+]1([O-])C[C@H](N2CCN(CCO)CC2)[C@H](COCc2ccccc2)N1	33.3%	8.7%
CC1=C(/C=C/C(C)=C/C=C/C(C)=C/C(=O)Nc2ccc(O)cc2)C(C)(C)CCC1	?	7.08µM*!
O=C(NN=C1C[C@@H](O)[C@H](O)[C@H]2[C@@H]3C(=O)N(c4cccc(Oc5ccccc5)c4)C(=O)[C@@H]3CC[C@H]12)OCc1ccccc1	4.0%[8.59 µM]	·
COc1cccc([C@H]2Oc3ccc(OC)cc3C(=NO[C@H](C)c3cn([C@H](CO)Cc4ccccc4)nn3)[C@H]2O)c1	40.8%[8.59 µM]	7.7%[8.59 µM]
CCN(CC)CCNC(=O)COc1ccc(OC)cc1	-23.3%	-3.5%
CN(CCc1ccc(Cl)c(Cl)c1)[C@H]1CCCC[C@H]1N1CCCC1	6.31µM*	17.8µM*
CC(=O)OC[C@H]1O[C@@H](ON=C[C@@H](C)[C@H](OCc2ccccc2)C(C)C)[C@@H](OC(C)=O)[C@@H](OC(C)=O)[C@@H]1OC(C)=O	43.0%[8.59 µM]	·
CC(C)=CCCC1(C)C=Cc2c(O)c3c(c(CC=C(C)C)c2O1)OC12C(=CC4CC1C(C)(C)OC2(C/C=C(/C)C(=O)O)C4O)C3=O (configuration not stated)	3.55µM*	4.47µM*
O=C(O)CN(CC(=O)O)CC1=CC2C(=CC1=O)Oc1cc(O)c(CN(CC(=O)O)CC(=O)O)cc1C21OC(=O)c2ccccc21 (configuration not stated)	-12.5%	9.4%
CC1=C[C@@H](COCc2ccccc2)O[C@@]2(C1)C(=O)N(Cc1ccccc1C(F)(F)F)c1ccccc12	4.8%[8.59 µM]	10.9%[8.59 µM]
COc1cc(/C=C/C(=O)N2CCN(CC(=O)N3CCCC3)CC2)cc(OC)c1OC	12.1%	-12.0%
C[C@@H]1CC[C@H]2C(=O)N(Cc3cccc([N+](=O)[O-])c3)C[C@@H](O)CN2[C@@H]1c1ccc(Br)cc1	-13.1%[8.59 µM]	-9.9%[8.59 µM]
C=CCNC1=C2C[C@@H](C)C[C@H](OC)[C@H](O)[C@@H](C)/C=C(\C)[C@H](OC(N)=O)[C@@H](OC)/C=C/C=C(\C)C(=O)NC(=CC1=O)C2=O	1.78µM*	2.24µM*
C=CCN1C[C@H](CO)Oc2cccc(F)c2S1(=O)=O	16.4%	-4.3%
Cc1cnc(CNc2ncnc3ccc(-c4ccccc4CN(C)C)cc23)cn1	-22.6%	1.2%
COCCN1C(=O)C2=C(C1=O)C1N(C)c3ccccc3[C@@]13C[C@@H](CO)N=C3N2 (some centres not stated)	24.5%[8.59 µM]	17.9%[8.59 µM]
Cc1noc(C)c1-c1nc(N2CCOCC2)c2ccccc2n1	4.6%	-2.0%
C=C1CC[C@H](O)C/C1=C/C=C1\CCC[C@]2(C)[C@@H]([C@H](C)CCCC(C)C)CC[C@@H]12	-13.0%	?
SMILES	Marburg entry	LASV entry inh
Cc1ccc(CN2[C@@H](C)[C@@H](c3ccccc3)Oc3c(Cl)cccc3S2(=O)=O)cc1	?	1.8%
O=C(C=Cc1cccc([N+](=O)[O-])c1)c1ccccc1	-27.2%[8.59 µM]	·
COc1ccccc1CNc1ncnc2ccc(-c3ccccc3CN(C)C)cc12	20µM*	-6.4%
CCC1OC(=O)C(C)[C@@H](O[C@H]2C[C@@](C)(OC)C(O)C(C)O2)C(C)[C@@H](O[C@@H]2OC(C)CC(N(C)C)C2O)[C@@](C)(O)CC(C)CN(C)C(C)C(O)[C@]1(C)O (some centres not stated)	0.631µM*	?
CNCC[C@@H](Oc1ccccc1C)c1ccccc1	28.2µM*!	3.2%
COCCNc1nc(-c2ccccc2CN(C)C)nc2ccccc12	12.6µM*	-23.8%
FC(F)(F)c1ccc(-c2nc(-c3ccccc3)oc2NCc2ccccc2)cc1	-6.9%[8.59 µM]	?
CCOC(=O)C1(C(=O)OCC)Cc2ccc(C(C)=O)cc2C1	-19.9%[8.59 µM]	·
CCC1CN(CCC(=O)N2CCCN(C(=O)c3ccco3)CC2)Cc2cc(OC)ccc2O1 (configuration not stated)	-15.5%	-21.6%
O=c1c(O)c(-c2cc(O)c(O)c(O)c2)oc2cc(O)cc(O)c12	11.2µM*	7.4%
CC1O[C@@H](OC2CC[C@@]3(C=O)C4CC[C@]5(C)C(C6=CC(=O)OC6)CC[C@@]5(O)C4CC[C@]3(O)C2)C(O)C(O)C1O (some centres not stated)	0.199µM*	0.251µM*
COC(=O)C1=C(C)N(Cc2ccccc2)C(=O)NC1c1cccc(C(F)(F)F)c1 (configuration not stated)	16.7%[8.59 µM]	5.1%[8.59 µM]
CC[C@@]1([C@@H]2O[C@@H]([C@H]3O[C@@](O)(CO)[C@H](C)C[C@@H]3C)C[C@@H]2C)CC[C@@H]([C@]2(C)CCC3(C[C@H](O)[C@@H](C)[C@@H]([C@@H](C)[C@@H](OC)[C@H](C)C(=O)O)O3)O2)O1 (some centres not stated)	0.316µM*	0.562µM*
CN1C[C@H](C(=O)N[C@]2(C)O[C@@]3(O)C4CCCN4C(=O)[C@H](Cc4ccccc4)N3C2=O)C[C@@H]2c3cccc4[nH]cc(c34)C[C@H]21 (some centres not stated)	12.6µM*	?
C[C@@H](c1ccccc1)N1C(=O)[C@@H]2[C@H]3[C@H](O)[C@H](O)CC(=NOC[C@@H](O)COCc4ccco4)[C@H]3CC[C@H]2C1=O	1.0%[8.59 µM]	-3.1%[8.59 µM]
COc1ccc2c(c1)OC(C)(C)C(c1ccccc1)C2c1ccc(OCCN2CCCC2)cc1 (configuration not stated)	4.47µM*	?
c1cnn2ncc(-c3ccnc(Nc4ccc5c(c4)OCCO5)n3)c2c1	2.81µM*	·
C#CCCCON=C1C[C@@H](O)[C@H](O)[C@H]2[C@@H]3C(=O)N(C[C@@H]4CCCO4)C(=O)[C@@H]3CC[C@@H]12	3.5%[8.59 µM]	25.7%[8.59 µM]
CC(C)CN[S+](=O)([O-])c1ccc(Br)cc1N1CCC[C@H]1CO	13.7%	15.1%
CC(=O)OC1CCC2(C)C3=C(CCC2C1(C)C)[C@@]1(C)CCC(C(C)CCC=C(C)C)[C@@]1(C)CC3 (some centres not stated)	-13.5%	-8.3%
COc1cccc([C@@H]2Oc3ccc(OC)cc3C(=O)[C@H]2OC(=O)NCCOc2ccccc2)c1	-10.0%	-3.6%
O=C1C=C2C=C[C@@H]3C[C@@]2(O1)[C@H]1CCCCN31	14.1µM*	?
